Screening data (PubChem BioAssay)
HCV inhibitor – qHTS Assay for Inhibitors of Hepatitis C Virus (HCV). Huh7.5.1 HCVcc-Cre infection, luciferase reporter, 44 h. Potency, µM (top dose mostly 41.8 µM), usual class: inhibitors. actives 3.4% (n = 340,000)
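Infectious HCV cell culture screen: compound-treated cells (1,000/well, pre-plated 4 h) are infected with HCVcc-Cre at roughly 0.5 moi and grown 44 h. Infection is quantified by luciferase signal after 15 min substrate incubation at room temperature.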
Pf growth 48h – Primary qHTS for delayed death inhibitors of the malarial parasite plastid, 48 hour incubation; Potency, µM (series often up to 28.7 µM), actives largely listed as inhibitors; actives 5.9% (n = 310,000); P. falciparum luciferase growth in erythrocytes, 48 h
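Luciferase-expressing P. falciparum in infected erythrocytes (2% hematocrit, 0.1% parasitemia final) in RPMI 1640/0.5% Albumax were exposed to compound for 48 hours at 37 C, 5% CO2; growth read as luminescence.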
Sm TGR inh – qHTS Assay for the Inhibitors of Schistosoma Mansoni Peroxiredoxins; Schistosoma mansoni thioredoxin glutathione reductase (TGR), Q962Y6; purified TGR, DTNB reduction, TNB absorbance 405 nm; Potency, µM (highest dose often 114 µM), usual class: inhibitors; actives 3% (n = 360,000); AID 485364, 2010; note: nearly all actives have a fitted effect of over 60% in size
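TGR 20 nM + NADPH 100 uM (dispensed conc.), cpd preinc 15 min RT; start with NADPH (500 uM addition) then DTNB (15 mM addition). Kinetic TNB absorbance, 405 nm filter. Four-parameter Hill fit across titration.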
HCMV antiviral – qHTS Assay for inhibitors of the human cytomegalovirus (HCMV). HFF cells, HCMV-luciferase reporter, 72 h; hits give low values. activity change, negative = inhibition, % at 57.5 µM. actives 4.5% (n = 410,000). AID 1259415, 2018; in the data active = activity change below about -60%; inconclusive = no clear call, values can overlap the other calls; inactive = above about -39%
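Two compound doses tested in HFFs infected with HCMV-luciferase, MOI 1 PFU/cell, 72 h at 37C. Lysate luminescence read with OneGlo; data normalized against buffer-only and 10uM Salinomycin inhibitor controls.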
Pf growth 96h – Primary qHTS for delayed death inhibitors of the malarial parasite plastid, 96 hour incubation; P. falciparum luciferase reporter growth, 96 h; Potency, µM (highest dose often 28.7 µM), actives largely listed as inhibitors; actives 6.9% (n = 320,000); AID 504834, 2011
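Cell-based qHTS: luciferase-tagged P. falciparum in erythrocytes (2% hematocrit, 0.05% parasitemia final) incubated with compounds for 96 hours, 37 C, 5% CO2; luciferase detection reagent then added and luminescence measured.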
SARS PLpro yeast-1 – qHTS of Yeast-based Assay for SARS-CoV PLP | S. cerevisiae expressing SARS-CoV PLpro, growth rescue | Potency, µM (series often up to 32.9 µM), most hits filed as activators | actives 0.19% (n = 330,000) | AID 485353, 2010; calls by dose curve; note: nearly all actives have a fitted effect of over 55% in size
SARS PLpro yeast-2 – qHTS of Yeast-based Assay for SARS-CoV PLP: Hit Validation. actives 19% (n = 1,000). calls only. yeast expressing SARS-CoV PLpro, growth phenotype rescue. shares compounds with SARS PLpro yeast-1; call rule not given here
Numbers stand for hits; – = inactive; ? = inconclusive; · = no result given; + = active, no number. Compounds with a hit are over-represented: about 15% of the library has one in this group of screens. Unless noted, calls come from the whole dose curve; as a rule, active = well fitted curve in the direction sought with a large enough effect; inconclusive = small, poorly fitted or top-dose-only effect, or another doubt; inactive = no such curve, though single readings can be large; an effect the other way counts as inactive or inconclusive.

SMILES | HCV inhibitor | Pf growth 48h | Sm TGR inh | HCMV antiviral | Pf growth 96h | SARS PLpro yeast-1 | SARS PLpro yeast-2
Cc1nc(N/N=C\c2ccc3c(c2)OCO3)sc1C | – | – | – | – | – | 7.08µM | +
Cc1c(Cl)cccc1NC(=S)NCc1cccs1 | ? | ? | – | -79.7 | – | 14.1µM | +
O=C(/C=C/c1ccc2ccccc2n1)N1CCN(c2ccccc2)CC1 | – | – | – | – | – | – | ·
CC(C)c1ccc(NC(=O)c2ccccc2NC(=O)C2CCCCC2C(=O)O)cc1 (configuration not stated) | – | – | – | – | – | – | ·
COc1cccc(C2C3=C(Nc4[nH]n(-c5ccccc5)c(=O)c42)c2ccccc2C3=O)c1 (configuration not stated) | – | ? | – | · | – | – | ·
OC[C@@H]1CN(Cc2ccncc2)C[C@H](n2cnc3c(NC4CCCC4)ncnc32)O1 | · | · | · | – | · | · | ·
CC(=Nc1ccccc1)C1=C(O)COC1=O | – | · | – | – | – | ? | –
O=C(CCNS(=O)(=O)c1ccc(Br)cc1)NCc1ccco1 | – | – | – | – | – | – | ·
COc1cc(C(=O)Nc2nnc(SCC(=O)NCC3CCCO3)s2)cc(OC)c1OC (configuration not stated) | – | – | – | – | ? | 4.47µM | –
O=C(NNC1=C(C(=O)C(F)(F)F)CCC1)c1cccc(O)c1 | – | – | – | – | – | 14.1µM | –
CC1(C)CC(=O)C(C=NCCN2CCN(C(=S)Nc3ccccc3)CC2)=C(O)C1 | – | – | – | – | – | ? | –
Cc1cc(C(=O)NCc2cccnc2)no1 | · | – | – | – | · | – | ·
CCNC(=O)CN(c1ccccc1)S(=O)(=O)c1ccc(Cl)cc1 | – | · | – | – | – | ? | ?
Cc1ccc(C2CC(=O)C(C=NCCN3CCN(C(=S)Nc4ccccc4)CC3)=C(O)C2)cc1 (configuration not stated) | – | – | – | – | – | – | ·
CCC1(c2ccccc2)NC(=S)N(c2cccc(C)c2C)N1 (configuration not stated) | – | – | – | – | – | 3.16µM | ?
CC(NC(=O)Cn1ccsc1=N)C12CC3CC(CC(C3)C1)C2 (configuration not stated) | – | ? | – | – | ? | – | ·
COC(=O)CNC(c1ccccc1)c1cc(C)ccc1NC(=O)c1cccc(Cl)c1 (configuration not stated) | ? | ? | – | – | 13.1µM | ? | –
COc1ccc(S(=O)(=O)N2CCOCC2)cc1C(=O)NCC(c1ccco1)N1CCCC1 (configuration not stated) | – | – | – | – | – | – | ·
O=C(N/N=C/c1cc2ccccc2nc1Cl)/C(=C/c1cccs1)NC(=O)c1ccccc1 | ? | · | ? | – | – | ? | –
Cc1cc2nc(-c3ccc(SCC(=O)Nc4ccc(S(=O)(=O)NC5CC5)cc4)nc3)[nH]c2cc1C | ? | ? | – | – | – | – | ·
COc1ccccc1NC(=O)c1ccc(NC(=O)c2ccco2)cc1 | – | ? | – | ? | – | – | ·
O=C(CN1CCOCC1)NN=Cc1ccc([N+](=O)[O-])o1 | · | · | · | – | · | · | ·
O=C(O)COc1ccccc1C(Nc1ccccn1)c1cc(Cl)c2cccnc2c1O (configuration not stated) | – | – | 0.398µM | – | – | 5.01µM | –
Cc1ccc(NC(=O)COC(=O)c2cccc3c(=O)c(C)c(-c4ccccc4)oc23)cc1 | ? | – | – | – | – | – | ·
COc1ccc(C(NC(C)=O)c2ccc3cccnc3c2O)c(OC)c1 (configuration not stated) | 5.01µM | 1.65µM | – | · | 3.29µM | 2.24µM | +
SMILES | HCV inhibitor | Pf growth 48h | Sm TGR inh | HCMV antiviral | Pf growth 96h | SARS PLpro yeast-1 | SARS PLpro yeast-2
Cc1ccccc1CNC(=O)Cc1csc2ccccc12 | · | · | – | – | · | · | ·
O=C1/C(=C\c2ccc(O)c(O)c2)N=C2CCCCCN12 | – | – | ? | – | – | – | ·
CCCn1c(NC(=O)c2cccc(C)c2C)nc2ccccc21 | 11.2µM | · | – | · | 8.28µM | ? | –
CC(=O)NC(C)c1cc(Cl)c2cccnc2c1O (configuration not stated) | · | ? | – | -95.9 | ? | ? | –
Cc1cc(C)cc(NC(=O)C(=O)NCc2ccccn2)c1 | – | – | – | – | – | ? | –
CC(=O)NC(c1ccc(Cl)cc1Cl)c1ccc2cccnc2c1O (configuration not stated) | 5.62µM | 4.15µM | – | -98.4 | – | ? | –
COc1cc(/C=C/C(=O)NC(C)C)ccc1OCc1ccccc1 | ? | 13.1µM | – | – | – | ? | +
COCCCNC(=O)C1CCN(c2ncnc3c2nc2n3CCCCC2)CC1 | · | · | – | – | · | · | ·
COc1ccc(/C(C)=N\NC(=O)c2ccc3c(c2)OCO3)cc1OC | · | – | – | ? | – | – | ·
Cc1ccc2c(c1)-c1nc3ccccc3cc1C2=NC1CCCCC1 | ? | – | – | – | – | ? | –
C=CCc1ccc(OCCn2cncn2)c(OC)c1 | – | – | – | – | – | ? | –
CCCCCCCCCCCCCCC(O)C[N+](C)(CCO)CCO (configuration not stated) | – | · | · | – | · | · | ·
O=C(COC(=O)c1ccccc1C(=O)c1ccc(Cl)c([N+](=O)[O-])c1)NC1CCCCCC1 | 12.6µM | · | – | · | – | 3.55µM | +
CCC(/C=N/NC(=O)CCCCC(=O)N/N=C/C(CC)CC)CC | – | – | – | – | – | – | ·
O=C(Cc1csc(N2CCOCC2)n1)N/N=C/c1ccc(O)c(O)c1O | – | – | ? | – | – | 10µM | –
CC(=O)N1CCC(N(Cc2ccco2)C(=O)Nc2cccc(C)c2)CC1 | · | · | – | – | · | · | ·
COc1ccc(Cl)cc1NC(=O)NNC(=O)C(=O)Nc1ccc(F)cc1 | · | · | · | – | · | · | ·
COc1ccc(C(=O)Nc2ccc(Cl)c(S(=O)(=O)Nc3ccccc3OC)c2)cc1 | ? | ? | – | -92.5 | ? | ? | ?
Cc1ccc(Cl)cc1-n1nnc(-c2nc(-c3ccc4c(c3)OCO4)no2)c1C | · | · | – | – | · | · | ·
COC(=O)C1=CN(c2ccc(C)cc2)C(N)=C(C#N)C1c1ccccc1F (configuration not stated) | · | · | · | – | · | · | ·
O=C(COc1nsnc1N1CCOCC1)N/N=C/c1ccccc1O | ? | ? | – | – | – | ? | –
Cc1ccc(-c2noc(COc3ccc4c(c3)OCO4)n2)cc1 | – | – | – | – | – | 12.6µM | –
CC(C)C[C@H]1CN=C(N(C)C)N1CCCCc1ccccc1 | ? | 5.22µM | – | ? | ? | 6.31µM | –
